Experimental data as given in PubChem BioAssay (Tox21).
Values joined by “and” are separate entries in the source; they are usually repeats but may differ in a detail not shown here. Equal entries are not always repeated. Records with an inconclusive call do not appear. Active and inactive are the calls of the source. Unless noted, the call rests on the fitted dose curve.

Assays:
[1] = Nuclear factor erythroid 2-related factor 2/antioxidant responsive element (Nrf2/ARE) small molecule agonists: luciferase reporter gene qHTS assay in human keratinocytes (AID 1919969); further: nearly all actives have a fitted effect of over 35% in size; further: potency means the concentration at half of the fitted maximal effect
[2] = target: Gonadotropin-releasing hormone receptor (Homo sapiens) (UniProt P30968); experiment: Human gonadotropin-releasing hormone receptor (GnRHR) small molecule agonists, calcium flux assay in GnRHR-HEK293 cells (AID 1920063); further: nearly all actives have a fitted effect of over 35% in size
In short: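 We seeded human GnRHR-expressing HEK293 cells for 18 hours, loaded them with calcium dye for an hour at 37 C, added test compounds, and recorded fluorescence intensity kinetically for three minutes.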

[3] = target: KiSS-1 receptor (Homo sapiens) (UniProt Q969F8); experiment: Human kisspeptin (KISS1R) small molecule agonists, calcium flux assay in KISS1R-HEK293 cells (AID 1920064; active means well fitted activation curve with a large enough effect in the repeat runs)
In short: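 Kinetic calcium assay, 1 s sampling over 3 min at Ex/Em 480/540, in HEK293 cells engineered with human KISS1R; compounds delivered in DMSO after 1 h dye loading.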

[4] = G protein-coupled receptor (GPCR) small molecule agonists, calcium flux assay: HEK293 wild type cell line counter screen (AID 1920065)
In short: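 Calcium-sensitive dye, loaded 1 h at 37 C into cells cultured 18 h, reports compound-evoked calcium release as fluorescence (Ex/Em 480/540), measured over 3 min. Agonist mode; 15-point titrations, triplicate.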

[5] = p53 small molecule agonists, cell-based qHTS assay with human liver microsomes (AID 1963577)
In short: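 Fluorescence of the beta-lactamase reporter in p53RE-bla cells, detected with LiveBLAzer substrate (2 h, room temperature, dark), served as the read-out after 16 h compound exposure at 37 C with human liver microsomes and NADPH, each 0.5 mg/mL final.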

[6] = p53 small molecule agonists, cell-based qHTS assay with rat liver microsomes (AID 1963578)
In short: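 Cells carrying a p53 response element–beta-lactamase reporter were plated and rested 5 h, then dosed with compound in DMSO plus rat liver microsomes and NADPH, each at 0.5 mg/mL final. After 16 h at 37 C, LiveBLAzer substrate was added for 2 h.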

[7] = p53 small molecule agonists, cell-based qHTS assay with human liver microsomes: qHTS cell viability counter screen (AID 1963579); further: nearly all actives have a fitted effect of over 45% in size; further: potency means the concentration at half of the fitted maximal effect
In short: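 Cytotoxicity counter screen: p53RE-bla, 4,000 cells/well; 5 h settle, 37 C/5% CO2; cpd + HLM 0.5 mg/mL + NADPH 0.5 mg/mL (final); 16 h, 37 C; CellTiter-Glo, 30 min RT, luminescence.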

[8] = p53 small molecule agonists, cell-based qHTS assay with rat liver microsomes: qHTS cell viability counter screen (AID 1963580); further: nearly all actives have a fitted effect of over 45% in size; further: potency means the concentration at half of the fitted maximal effect
In short: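 Viability is assessed in parallel with the p53 reporter read: HCT-116 p53RE-bla cells receive compounds plus rat microsomes and NADPH (0.5 mg/mL final apiece), incubate 16 h at 37 C, and then CellTiter-Glo luminescence is recorded.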

[9] = p53 small molecule agonists, cell-based qHTS assay: qHTS cell viability counter screen (AID 1963581); further: nearly all actives have a fitted effect of over 45% in size; further: potency means the concentration at half of the fitted maximal effect
In short: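 Following 5 h attachment, HCT-116 p53RE-bla cells took up compound for 16 h at 37 C; the reporter was read with B/G FRET substrate (2 h RT), and viability then via CellTiter-Glo ATP luminescence.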

[10] = p53 small molecule agonists, cell-based qHTS assay (AID 1963582; active means well fitted activation curve with a large enough effect in the signal ratio in the repeat runs, not every such curve was filed as active; the % refers to the signal ratio)
In short: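 In this cell-based concentration-response screen, a p53 response element drives beta-lactamase; cells received DMSO-borne compounds after 5 h culture and were incubated a further 16 h before FRET substrate development.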

[11] = target: 5-hydroxytryptamine receptor 2A (Homo sapiens) (UniProt P28223); experiment: 5-hydroxytryptamine receptor 2A (HTR2A) small molecule antagonists, cell-based qHTS assay (AID 1963586); further: nearly all actives have a fitted effect of over 45% in size; further: potency means the concentration at half of the fitted maximal effect
In short: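 Antagonist-mode intracellular calcium assay: DOI (4 nM) added after 5 min compound pre-incubation at room temperature to dye-loaded HTR2A-CHO cells. Fluorescence followed for 3 min, sampled every second.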

[12] = target: 5-hydroxytryptamine receptor 2A (Homo sapiens) (UniProt P28223); experiment: 5-hydroxytryptamine receptor 2A (HTR2A) small molecule agonists, cell-based qHTS assay (AID 1963587); further: nearly all actives have a fitted effect of over 30% in size; further: potency means the concentration at half of the fitted maximal effect
In short: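 CHO cells stably expressing human HTR2A, plated 18 h, loaded with calcium dye 1 h at 37 C. Agonist mode: compounds added and intracellular calcium fluorescence recorded kinetically for 2 min at 1 sec intervals.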

[13] = target: Muscarinic acetylcholine receptor M1 (Homo sapiens) (UniProt P11229); experiment: Cholinergic receptor muscarinic 1 (CHRM1) small molecule antagonists, cell-based qHTS assay (AID 1963588); further: nearly all actives have a fitted effect of over 40% in size; further: potency means the concentration at half of the fitted maximal effect
In short: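 CHRM1-CHO calcium-flux assay, antagonist mode. Cells were seeded 18 h, dye-loaded 1 h at 37 C and given compound for 5 min at RT, then acetylcholine was added at 50nM. FDSS fluorescence was read 3 min; 15 concentrations, three runs.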

[14] = cAMP Responsive Elements (CRE) small molecule antagonists, cell-based qHTS assay (AID 1963591; active means well fitted inhibition curve with a large enough effect in the signal ratio in the repeat runs, not every such curve was filed as active; the % refers to the signal ratio)
In short: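 HEK293T cells carrying a CRE-driven beta-lactamase reporter receive compound and NKH477 (0.25 uM final) for 3 h. Fluorescence from LiveBLAzer B/G FRET substrate is read after 2 h at room temperature.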

[15] = target: D(2) dopamine receptor (Homo sapiens) (UniProt P14416); experiment: Dopamine D2 receptor (DRD2) small molecule agonists, cell-based qHTS assay (AID 1963594); further: nearly all actives have a fitted effect of over 35% in size; further: potency means the concentration at half of the fitted maximal effect
In short: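 HEK293 cells stably expressing human DRD2, pre-treated with PDE inhibitor Ro20-1724 (0.1 mM final) and compound 10 min at room temperature, then stimulated with NKH477 (200nM […]) for 30 min. cAMP read by HTRF (665/620 nm).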

[16] = target: D(2) dopamine receptor (Homo sapiens) (UniProt P14416); experiment: Dopamine D2 receptor (DRD2) small molecule antagonists, cell-based qHTS assay (AID 1963595; active means well fitted inhibition curve with a large enough effect in the signal ratio in the repeat runs, with a control signal flat; the % refers to the signal ratio; further: potency means the concentration at half of the fitted maximal effect)
In short: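 In this cell-based antagonist screen, compounds act for 10 min at room temperature before a 30 min challenge with 12 nM quinpirole and 200 nM NKH477. cAMP is quantified by HTRF competition in DRD2-HEK293 cells containing 0.1 mM Ro20-1724.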

[17] = cAMP Responsive Elements (CRE) small molecule agonists, cell-based qHTS assay (AID 1963590)
In short: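 A CRE-responsive beta-lactamase reporter in HEK 293T cells was used. Treatment ran 3 h at 37 C; detection used LiveBLAzer B/G FRET substrate for 2 h at room temperature.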

[18] = target: Muscarinic acetylcholine receptor M1 (Homo sapiens) (UniProt P11229); experiment: Cholinergic receptor muscarinic 1 (CHRM1) small molecule agonists, cell-based qHTS assay (AID 1963589); further: nearly all actives have a fitted effect of over 35% in size
In short: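 Measures agonist-induced intracellular calcium rise. Stable human CHRM1 CHO line, 1 h dye load at 37 C, compounds from DMSO, kinetic fluorescence read.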

[19] = target: Beta-2 adrenergic receptor (Homo sapiens) (UniProt P07550); experiment: Adrenergic beta2 receptor (ADRB2) small molecule antagonists, cell-based qHTS assay (AID 1963592); further: series mostly up to about 92 µM; nearly all actives have a fitted effect of over 50% in size
In short: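 Cells (CHO, stable ADRB2 overexpression) incubated 18-20hr at 37C; compounds added from DMSO; agonist mix (1nM isoproterenol, 100uM IBMX, 25uM Ro-20-1724) added; 0.5hr RT; d2-cAMP and anti-cAMP-cryptate added; 1hr RT; 665/615 nm read.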

[20] = target: Beta-2 adrenergic receptor (Homo sapiens) (UniProt P07550); experiment: Adrenergic beta2 receptor (ADRB2) small molecule agonists, cell-based qHTS assay (AID 1963593);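 further: CHO cells stably overexpressing human ADRB2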
In short: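 CHO cells stably over-expressing ADRB2 were plated overnight at 37C, then dosed with compounds plus a stimulation mix containing 100uM IBMX and 25uM Ro-20-1724 for 0.5hr at room temperature. cAMP was measured by HTRF competition, 1hr.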

Measured: Potency

Sequence of KiSS-1 receptor (Homo sapiens) (Q969F8 whole entry, looked up): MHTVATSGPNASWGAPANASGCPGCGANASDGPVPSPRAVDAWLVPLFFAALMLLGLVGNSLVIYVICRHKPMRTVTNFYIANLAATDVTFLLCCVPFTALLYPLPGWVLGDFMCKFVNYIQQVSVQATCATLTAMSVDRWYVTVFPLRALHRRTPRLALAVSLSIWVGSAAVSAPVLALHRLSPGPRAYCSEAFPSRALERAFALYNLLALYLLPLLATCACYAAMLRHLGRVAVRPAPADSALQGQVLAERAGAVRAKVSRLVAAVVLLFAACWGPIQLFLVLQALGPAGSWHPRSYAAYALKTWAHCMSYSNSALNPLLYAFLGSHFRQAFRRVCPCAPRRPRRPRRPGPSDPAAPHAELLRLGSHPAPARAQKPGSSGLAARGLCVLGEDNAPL
Sequence of 5-hydroxytryptamine receptor 2A (Homo sapiens) (P28223 whole entry, looked up): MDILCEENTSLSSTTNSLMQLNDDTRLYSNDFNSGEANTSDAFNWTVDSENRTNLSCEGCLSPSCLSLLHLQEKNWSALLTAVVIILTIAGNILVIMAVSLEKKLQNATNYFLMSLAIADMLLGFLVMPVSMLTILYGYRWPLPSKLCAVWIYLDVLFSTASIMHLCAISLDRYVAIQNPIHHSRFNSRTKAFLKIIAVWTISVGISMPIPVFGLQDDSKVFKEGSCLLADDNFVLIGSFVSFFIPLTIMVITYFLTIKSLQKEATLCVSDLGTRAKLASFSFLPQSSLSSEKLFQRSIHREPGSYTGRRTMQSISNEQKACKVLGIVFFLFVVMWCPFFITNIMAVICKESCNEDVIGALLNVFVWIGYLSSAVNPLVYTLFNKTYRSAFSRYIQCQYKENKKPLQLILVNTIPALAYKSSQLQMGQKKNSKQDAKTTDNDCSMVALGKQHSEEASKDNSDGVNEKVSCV
Sequence of Muscarinic acetylcholine receptor M1 (Homo sapiens) (P11229 whole entry, looked up): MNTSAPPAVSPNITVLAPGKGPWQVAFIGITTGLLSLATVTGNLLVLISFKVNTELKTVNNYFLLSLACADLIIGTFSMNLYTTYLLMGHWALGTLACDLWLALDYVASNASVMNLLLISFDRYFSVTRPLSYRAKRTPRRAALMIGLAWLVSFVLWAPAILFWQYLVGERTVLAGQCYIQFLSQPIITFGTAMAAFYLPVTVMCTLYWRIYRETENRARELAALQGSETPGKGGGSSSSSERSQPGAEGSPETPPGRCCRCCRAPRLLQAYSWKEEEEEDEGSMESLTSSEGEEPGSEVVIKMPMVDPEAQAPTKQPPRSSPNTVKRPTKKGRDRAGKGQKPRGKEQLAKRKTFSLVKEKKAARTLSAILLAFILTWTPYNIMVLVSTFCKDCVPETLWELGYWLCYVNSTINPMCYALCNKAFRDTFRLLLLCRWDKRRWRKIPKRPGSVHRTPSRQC
Sequence of D(2) dopamine receptor (Homo sapiens) (P14416 whole entry, looked up): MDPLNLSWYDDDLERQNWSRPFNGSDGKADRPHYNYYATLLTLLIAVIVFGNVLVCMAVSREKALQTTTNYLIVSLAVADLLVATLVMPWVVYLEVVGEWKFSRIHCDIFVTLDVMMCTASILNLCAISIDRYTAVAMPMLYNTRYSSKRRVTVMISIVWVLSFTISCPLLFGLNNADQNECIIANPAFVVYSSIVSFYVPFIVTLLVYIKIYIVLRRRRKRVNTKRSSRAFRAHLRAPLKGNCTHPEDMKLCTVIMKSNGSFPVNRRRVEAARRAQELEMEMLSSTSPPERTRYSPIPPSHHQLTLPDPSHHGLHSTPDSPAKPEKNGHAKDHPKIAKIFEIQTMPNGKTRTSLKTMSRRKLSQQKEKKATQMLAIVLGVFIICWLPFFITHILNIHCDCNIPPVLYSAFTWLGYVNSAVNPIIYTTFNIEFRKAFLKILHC
Sequence of Gonadotropin-releasing hormone receptor (Homo sapiens) (P30968 whole entry, looked up): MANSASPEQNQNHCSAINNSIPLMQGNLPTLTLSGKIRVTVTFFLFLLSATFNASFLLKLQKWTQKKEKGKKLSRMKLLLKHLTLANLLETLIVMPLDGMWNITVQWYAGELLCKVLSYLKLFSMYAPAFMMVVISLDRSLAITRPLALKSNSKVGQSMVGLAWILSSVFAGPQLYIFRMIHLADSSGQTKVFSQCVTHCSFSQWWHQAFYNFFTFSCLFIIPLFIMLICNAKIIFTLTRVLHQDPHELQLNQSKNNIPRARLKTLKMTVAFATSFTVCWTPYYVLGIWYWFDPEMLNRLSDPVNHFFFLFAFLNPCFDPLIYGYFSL
Sequence of Beta-2 adrenergic receptor (Homo sapiens) (P07550 whole entry, looked up): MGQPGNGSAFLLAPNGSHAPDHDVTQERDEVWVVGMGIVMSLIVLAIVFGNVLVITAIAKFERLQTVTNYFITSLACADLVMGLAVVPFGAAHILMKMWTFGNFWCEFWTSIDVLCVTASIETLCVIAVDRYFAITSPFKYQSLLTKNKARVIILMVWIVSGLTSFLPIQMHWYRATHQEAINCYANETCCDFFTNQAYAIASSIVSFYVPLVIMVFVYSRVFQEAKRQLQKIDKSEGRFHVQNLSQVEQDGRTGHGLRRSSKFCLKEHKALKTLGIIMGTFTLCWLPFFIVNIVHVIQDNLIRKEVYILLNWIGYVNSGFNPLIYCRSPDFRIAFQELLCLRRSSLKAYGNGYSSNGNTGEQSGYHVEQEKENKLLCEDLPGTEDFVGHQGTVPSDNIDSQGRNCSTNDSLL

C=C[C@](C)(O)CC[C@@H]1[C@@]2(C)CCCC(C)(C)[C@@H]2CC[C@@]1(C)O
active: [7] 32.4 µM | [8] 45.8 µM | [9] 9.13 µM | [16] 43.3 µM
not listed: [17] | [18] | [19] | [20]
inactive: all other assays above

Nc1ccc(O)c(N)c1
not listed: [13] | [15] | [16] | [18] | [19] | [20]
inactive: all other assays above

CN(C/C=C/c1ccccc1)Cc1cccc2ccccc12
active: [16] 6.68 µM
not listed: [11] | [14] | [17] | [20]
inactive: all other assays above

CCOc1ccc(N=Nc2ccc(/C=C/c3ccc(N=Nc4ccc(OCC)cc4)cc3S(=O)(=O)O)c(S(=O)(=O)O)c2)cc1
not listed: [14] | [20]
inactive: all other assays above

O=C(CC(=O)c1ccccc1)c1ccccc1
active: [1] 32.9 µM
not listed: [12] | [15] | [17]
inactive: all other assays above

Cc1cc(Nc2ccc(O)cc2)ccc1N
active: [1] 43.1 µM
not listed: [15] | [16] | [19] | [20]
inactive: all other assays above

CCC(C)c1cc(C(C)(C)C)c(O)c(C(C)(C)C)c1 (stereo not drawn)
active: [1] 16.9 µM
not listed: [20]
inactive: all other assays above

COC(=O)[C@@H](N)Cc1ccc(O)c(O)c1
active: [15] 26.6 µM
not listed: [11]
inactive: all other assays above

O=C1c2ccccc2C(=O)N1SC1CCCCC1
active: [1] 21.7 µM and 24.3 µM
not listed: [12] | [17]
inactive: all other assays above

O=[N+]([O-])c1ccc(NCCO)c(OCCO)c1
not listed: [20]
inactive: all other assays above

CCCN(CCc1cccs1)[C@H]1CCc2c(O)cccc2C1
active: [11] 0.365 µM | [12] 0.12 µM | [13] 10.3 µM
not listed: [14] | [15] | [17]
inactive: all other assays above

CCCCC/C(=C\c1ccccc1)CO
active: [12] 54.3 µM
not listed: [10] | [17] | [20]
inactive: all other assays above

Nc1ccc([N+](=O)[O-])c(N)c1
not listed: [17] | [20]
inactive: all other assays above

O=C(Oc1ccccc1)c1ccc2ccccc2c1O
active: [1] 8.63 µM
not listed: [11]
inactive: all other assays above
